# High-throughput results: PubChem BioAssay, National Center for Advancing Translational Sciences (NCATS)
# Abeta rescue – qHTS for compounds that reverse cellular toxicity of Amyloid beta (A-beta) peptide in yeast: Primary Screen. yeast expressing A-beta42, growth rescue, OD600, 48 h; response scale: 0% DMSO, 100% iron-clioquinol control. Potency, µM (top dose mostly 46.1 µM), usual class: activators. 410,000 tested, 0.063% active; note: nearly all actives have a fitted effect of over 55% in size
#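 Growth rescue measured by 600 nm absorbance after 48 h yeast culture at 30 C with compound. Values normalized between DMSO and an equimolar ferric chloride plus clioquinol control.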
# TDP-43 yeast inh – qHTS of TDP-43 Inhibitors | TDP-43 expressing yeast growth rescue, BacTiter-Glo, 24 h | Potency, µM (series often up to 46.1 µM), for the others: at the highest dose growth rescue (activation), actives largely listed as activators | 410,000 tested, 1.8% active; note: % of control where 0% means no effect; nearly all actives have a fitted effect of over 50% in size
#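 Growth rescue of TDP-43-toxic yeast measured as ATP luminescence (BacTiter-Glo). Cells grown to mid-log in raffinose, induced in galactose at OD600=0.02, exposed to compound 24 hr at 30 deg C.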
# FUS suppressor – qHTS for Suppressors of FUS Proteinopathy: Primary screen using FUS-linked yeast assay | Potency, µM (highest dose often 76.6 µM), actives largely listed as activators | S. cerevisiae FUS-expressing, growth rescue, OD600, 24 h | 390,000 tested, 0.24% active | AID 1347120, 2019;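 note: plate controls were DMSO vehicle for no effect and reference control for full effect; nearly all actives have a fitted effect of over 55% in size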
#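 Toxicity suppression screen in FUS-yeast. Cells induced with 2% galactose, starting OD 0.005, treated 24hr at 30C with compounds at multiple final concentrations; growth by OD600.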
# aSyn rescue – qHTS of alpha-syn Inhibitors; AID 652106, 2013; 370,000 tested, 0.14% active; Potency, µM (top dose mostly 46.1 µM), for the others: at the highest dose growth rescue (activation), most hits filed as activators; Yeast expressing alpha-synuclein, growth rescue, BacTiter-Glo, 24 h; note: % of control where 0% means no effect; nearly all actives have a fitted effect of over 65% in size
#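 Screening used galactose-induced yeast with toxic alpha-synuclein levels, exposed to compound for 24 hr at 30 deg C. Cell growth, read with BacTiter-Glo luminescence, gave the measured signal.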
# Active calls of the source: *; i = inactive; ? = inconclusive; · = not tested or not shown. In the library only some 2.1% were active in any assay of this set; here they are far more common. Calls come from the whole dose curve; as a rule, active = well fitted curve in the direction sought with a large enough effect; inconclusive = small, poorly fitted or top-dose-only effect, or another doubt; inactive = no such curve, though single readings can be large; an effect the other way counts as inactive or inconclusive. Potency is the fitted concentration of half-maximal effect.
SMILES,Abeta rescue,TDP-43 yeast inh,FUS suppressor,aSyn rescue
N#Cc1ccccc1CSc1nnc(-c2ccncc2)o1,i,22%,?,-13%
COc1ccc(N2CCN(C(=O)c3nn(C)c4c3CSc3ccccc3-4)CC2)cc1,i,13µM*,i,·
O=C(CCc1ccccc1)N[C@H]1[C@@H](OC(=O)c2cnccn2)CCC[C@]12C(=O)N(Cc1ccccc1)c1ccccc12,·,·,i,·
COc1ccc(C(=O)C2(C(=O)NCc3ccccc3)CC(c3ccccn3)=NO2)cc1 (configuration not stated),·,·,i,·
O=C(Cn1cnc2ccccc2c1=O)N1CCCCC1,·,·,i,·
CCN(CC)C(=O)CC[C@H]1CC[C@]2(CCCN(Cc3ccc(OC)cc3)C2)O1,·,·,i,·
CC1=C(C(=O)Nc2cc(C)cc(C)c2)C2(CCCCC2)OC1=O,i,24%,i,·
CCN(C(=O)CSc1ccc2ccccc2n1)C1CCCCC1,i,22µM*,·,-13%
CCOC(=O)[C@]12CCCC3=C1N(CCC3)C(=O)[C@@H](CC(=O)NCCC(C)C)C2,·,·,i,·
COc1ccc(CN(C)C(C#Cc2ccccc2)Cc2ccccc2)c(OC)c1 (configuration not stated),·,·,i,·
CCc1nc2sc3ccccc3c(=O)c2c(=O)n1Cc1ccco1,i,-5%,32µM*,26%
O=C(COc1ccccc1)Nc1ccc2nc(SCC(=O)N3CCCC3)sc2c1,i,32µM*,i,·
CC(O)(c1cccc(F)c1)c1nc(-c2cccc(C#N)c2)cs1 (configuration not stated),i,35µM*,i,10%
COc1ccc(Cl)cc1-c1cc(C(=O)NCc2cccc(Cl)c2)[nH]n1,i,-18%,i,8%
O=C(O)CC1(CC(=O)Nc2ccc(Br)cc2)CCCCC1,i,11µM*,i,-41%
O=C1Nc2ccc(I)cc2C1=Cc1cc(Br)c(O)c(Br)c1,·,·,·,3.2µM*
COc1cccc(C2c3c(ncn(-c4ccccc4)c3=N)Oc3ccc4ccccc4c32)c1OC (configuration not stated),·,·,i,·
CC(OC(=O)Cc1cccc(C(F)(F)F)c1)C(=O)Nc1ccc(Cl)cn1 (configuration not stated),5µM*,?,i,2%
COc1cccc(CNC(=O)Cn2cccc2C(=O)c2ccccc2)c1,i,20%,i,·
Cc1ccc(C)c(NC(=O)c2ccc(CN3CC(=O)N4CCCCC4C3=O)cc2)c1 (configuration not stated),i,13%,i,·
Oc1ccc(C[C@H]2CNC(=S)N2CC2CCCN2C[C@H](Cc2ccc(O)cc2)N2C[C@H](Cc3ccc(O)cc3)N(CC3CCCCC3)C2=S)cc1 (some centres not stated),i,11µM*,?,-41%
COC[C@H]1CCCN1c1cccc2c1S(=O)(=O)N(C1CC1)CCCO2,·,·,i,·
COc1ccc(NC(=O)C2CCCN(c3ncccn3)C2)cc1 (configuration not stated),i,6%,i,-7%
CC(C)(C)N1C(=O)[C@H]2[C@@H](c3ccc(Br)cc3)N3C(=O)N(c4cccc(Cl)c4)C(=O)[C@@]3(Cc3ccccc3)[C@H]2C1=O,i,0%,13µM*,11%
N/C(=N\OC(=O)CCC1CCCC1)c1ccc(Br)cc1,i,6.3µM*,·,-50%
SMILES,Abeta rescue,TDP-43 yeast inh,FUS suppressor,aSyn rescue
COc1ccc(-c2nnc(SCC(=O)Nc3cc(OC)ccc3OC)nc2-c2ccc(OC)cc2)cc1,i,0%,?,·
Cc1ccc(-c2onc(C)c2C)cc1S(=O)(=O)N1CCCCC1,i,22µM*,i,·
O=C(c1cc(C2CC2)nn1-c1ccccc1)N1CCN(c2ccccc2O)CC1,i,18µM*,?,6%
COC(=O)c1cc(S(=O)(=O)N2CCCN(C(C)=O)CC2)cn1C,·,·,i,·
N#Cc1c(-c2ccc(Cl)cc2)nc2n(c1=O)CCCS2,i,11µM*,i,2%
Cc1ccc(NC(=O)Cc2cccc(OC(F)F)c2)c(S(=O)(=O)N2CCOCC2)c1,·,·,i,·
COc1ccccc1C(=O)NNC(=S)NC(=O)c1cc(OC)c(OC)c(OC)c1,6.3µM*,10µM*,i,?
CC(C)(C)c1ccc(S(=O)(=O)NC(=O)C2(C)CCN2C(=O)c2cccc3ccccc23)cc1 (configuration not stated),i,20µM*,i,-6%
COc1cc2ccccc2cc1C(=O)NC1CCCC1,i,13µM*,i,1%
CCOC(=O)/C=C(\C)Sc1cc(=O)oc2ccccc12,i,14µM*,i,-8%
COC(=O)c1c(NC(=O)C2(C)Cc3ccccc3C(=O)O2)sc2c1CCCC2 (configuration not stated),i,-26%,4µM*,16%
COc1ccc(OCc2cc(=O)c3ccc4c(c3o2)C=CC(C)(C)O4)cc1OC,i,35µM*,i,-3%
O=C(C1CCCN(S(=O)(=O)c2ccc([N+](=O)[O-])cc2)C1)N1CCN(Cc2ccccc2)CC1 (configuration not stated),·,·,i,·
COc1ccc(/C=C/c2ccc3ccccc3n2)c(OC)c1,·,·,·,-36%
Brc1ccc(-c2csc(-c3ccncc3)n2)cc1,i,11µM*,·,1%
Cc1cccc(N2CCN(C(=O)CCNS(=O)(=O)c3ccc4c(c3)CCN4C(=O)C3CC3)CC2)c1C,i,15%,28µM*,11%
CC(C)(C)C(c1nc2ccccc2[nH]1)n1c(-c2cccc(S(C)(=O)=O)c2)nc2ccccc21 (configuration not stated),i,8%,i,3%
CC(C)NC(=O)N1CC(c2ccccc2)C(c2ccc(Cl)cc2)=N1 (configuration not stated),i,25%,i,4%
CC(=O)c1ccc(C(=O)Nc2nnc(-c3ccc(Cl)cc3)o2)cc1,6.3µM*,10µM*,i,3.2µM*
COc1ccc(C2CC(=O)N(Cc3ccc(F)cc3)c3ccccc3S2)cc1 (configuration not stated),i,16µM*,i,11%
COC(=O)[C@]12C[C@H](CC(=O)N3CCC(c4ccccc4)CC3)C(=O)N(Cc3cccc4ccccc34)C1=C[C@H](COCc1ccccc1)O[C@@H]2C,·,·,i,·
N/C(=N\OC(=O)c1ccc(Cl)cc1)c1ccc(Cl)cc1,i,7.9µM*,i,-23%
O=C(NCc1ccccc1F)C1C2C=CC3(CN(Cc4ccccc4)C(=O)C13)O2 (configuration not stated),·,·,i,·
COc1cc(C(O)c2nc(-c3cc4ccccc4o3)cs2)ccc1F (configuration not stated),?,17%,i,-17%
CC(NC(=O)c1nn(C)c2c1CSc1ccccc1-2)c1ccccc1 (configuration not stated),i,18µM*,?,·
SMILES,Abeta rescue,TDP-43 yeast inh,FUS suppressor,aSyn rescue
COC(=O)c1ccc(CSc2nnc(Nc3ccc(OC)cc3)s2)o1,i,14%,i,0%
CC1(C(=O)Nc2cccc3ncccc23)CCN1C(=O)Cc1ccc(-c2ccccc2)cc1 (configuration not stated),i,25µM*,?,7%
O=C(OCc1ccccc1Cl)c1ccc(-n2cnnc2)cc1,i,13µM*,i,12%
Cc1ccc(CNC(=O)O[C@H]2CC[C@@]34CCCN3C(=O)CCC[C@H]4[C@H]2C)cc1,·,·,i,·
O=C(NCC1CCCO1)C(c1cccs1)N(C(=O)c1ccc(-c2ccccc2)[nH]1)C1CCCC1 (configuration not stated),i,20%,i,14%
COc1ccc(-c2nn3c(C4CCCCC4)nnc3s2)cc1OC,i,20µM*,?,-3%
Oc1ccc(Br)cc1C1C=C(c2ccc3c(c2)OCO3)NC(c2ccc(F)c(Br)c2)N1 (configuration not stated),·,·,·,-9%
Cc1cccc(/C(N)=N/OC(=O)N2c3ccccc3Sc3ccccc32)c1,i,?,i,-64%
Cc1nn(-c2ccccc2)c2sc(-c3n[nH]c(=S)o3)cc12,i,?,7.1µM*,-43%
COC(=O)[C@]1(Cc2ccccc2)N[C@H](c2ccc(-c3cccc(Cl)c3)c(OC)c2)[C@@H]2C(=O)N(C)C(=O)[C@@H]21,i,15%,14µM*,3%
